Growth data for 39 compounds are collected here from PubChem BioAssay (NCI).

This is part of a sample that, as a whole, favours compounds with a hit. Of some 83,000 tested, about 20% had one in any assay.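 Growth was measured after 48 h exposure to one concentration of compound in 96-well plates. Values under 10 count as active.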 Values without a mark were called inactive. The source made the active and inactive calls.

For this assay, the system named is HL-60(TB) leukemia. Put plainly: NCI-60 one-dose screen, 48 h (100 = growth as untreated, 0 = no growth, -100 = all killed). The note with it: 10 µM unless noted.
For `CCN(CC)CCCNc1cc(OC)cc2cccnc12`, the growth is 94.7%.

`CCn1c(CN2CCN(Cc3ccccc3)CC2)nc2cc(NC(=O)c3cccs3)ccc21`: the growth is -51.2% (active).

Take `CCC/C(=N\NC(N)=O)C(OC)OC`: the growth is 86.5%.

On to `O=C(c1ccc(Cl)cc1Cl)N1c2ccccc2Sc2ccccc21`, for which the growth is 35.8%.

For the compound `CC(C)[C@H](NC(=O)Cn1cc(C(=O)O)nn1)C(=O)O`, the growth is 123%.

Turning to `CC(=O)c1ccc(Nc2nc(Cl)nc(Oc3c(Cl)cccc3Cl)n2)cc1`, the growth was 97.8%.

For the compound `CC(=O)O[C@H]1CC[C@]2(C)[C@H]3CC=C4[C@@H]5CC(C)(C)CC[C@]5(C(=O)OCC(COC(=O)C(Cl)Cl)(COC(=O)C(Cl)Cl)NC(=O)C(Cl)Cl)CC[C@@]4(C)[C@]3(C)CC[C@H]2C1(C)C`, the growth is 33.1%.

With `Cc1ccc(NS(=O)(=O)c2ccc3c(c2)C(=O)CC(c2ccc(C(=O)C(C)C)cc2)N3)cc1C` (centres undefined), the growth was 61.4%.

`COc1cccc(-c2nn(-c3ccccc3)cc2-c2ccnc(NCCNS(=O)(=O)c3ccccc3)c2)c1`: the growth is 8.92% (active).

With `CNC(=O)c1cnc(C)nc1-c1cc(C(C)(C)C)c(O)c(C(C)(C)C)c1`, the growth is 91.1%.

For `CCN(CCN(C)C)C(=O)CNCc1cc(C(N)=O)ccn1`, the growth was 88.7%.

Take `Clc1nc(Cl)c2ncn(C/C=C\Cn3cnc4c(Cl)nc(Cl)nc43)c2n1`: the growth was -70.2% (active).

For `CCOP(=O)(O)OP(=O)(O)OCC`, the growth is 94.1%.

For the compound `Oc1ccc(N=Cc2ccccc2O)cc1`, the growth is 63.3%.

On to `c1ccc2cc(-c3n(Cc4ccc5ccccc5n4)c4ccccc4[n+]3Cc3ccc4ccccc4n3)ccc2c1`, for which the growth is -55.1% (active).

For `Cc1sc2nc3c4ccccc4c(NCCCN(C)C)nn3c(=O)c2c1C`, the growth was -71% (active).

With `CC1Cc2c(Cl)ncnc2N(C)c2ccc(Cl)cc21` (centres undefined), the growth was 13.3%.

As to `N=C(N)c1ccc(-c2ccc(-c3ccccc3)o2)o1`, the growth is -17% (active).

Regarding `C(=C1c2ccccc2-c2ccccc21)c1ccncc1`, the growth is 9.03% (active).

In the case of `CC(C)=NNc1ncnc2c1ncn2C1OC(CO)C(O)C1O` (centres undefined), the growth was 6.58% (active).

With `O=c1ccc2cc3ccccc3cc2[nH]1`, the growth was 67.7%.

For the compound `COC(=O)CNC(=O)c1ccc(NC(=O)c2[nH]c(C)c(Cl)c2Cl)c(O[C@H]2CCNC2)c1`, the growth was 95.7%.

For `COc1ccc(C(=S)N2CCN(c3ccccc3Cl)CC2)cc1OC`, the growth is 118%.

With `Oc1[nH]c2ccccc2c1/C=c1/ccc2c(c1)N=C(c1cc(F)cc(F)c1)N=2`, the growth is 54.2%.

Turning to `Cc1cccc(N2CCC(=O)NC2=S)c1`, the growth was 98.6%.

For the compound `CC(=O)OCCC/C(=C/c1cc2ccccc2c2ccccc12)[N+](=O)[O-]`, the growth was -52.1% (active).

Consider `COc1cc(CSc2nc3ccc(C)cc3c(=O)n2-c2ccccc2)cc(OC)c1OC`, for which the growth was 12.2%.

On to `COC1=CC(c2ccc[nH]2)=N/C1=C\c1[nH]c(C)c(C(=O)CCCCC(=O)NC(C)(C)C)c1C`, for which the growth was 3.43% (active).

Take `OCC(CO)(CCl)CCl`: the growth was 96.3%.

Consider `Cc1nn(-c2ccccc2)c(-n2ccnc2)c1/C=N/Nc1nc(-c2ccc(F)cc2)cs1`, for which the growth was 94.4%.

`Cc1occc1-c1n[nH]c(=S)n1N1C(=O)CSC1=S`: the growth is 99.2%.

Consider `COc1cc2c(=O)n(CCCn3ccnc3)c3c4cc5c(cc4ccc3c2cc1OC)OCO5`, for which the growth is -15.2% (active).

As to `Cn1cc(-c2csc(-c3c[nH]c4ncccc34)n2)c2cc(Br)cnc21`, the growth was 87.6%.

Regarding `CN(C)c1ccc(-c2ccc3c(c2)c(-c2ccccc2)nc(=O)n3C)cn1`, the growth was 43.5%.

With `CCCCCCCCCCCC(=O)[O][Sn]([CH2]CCC)([CH2]CCC)[CH2]CCC`, the growth was -44.1% (active).

`Cc1ccc2nc(N)nnc2c1`: the growth was 125%.

With `ClC(Cl)(Cl)c1nc2nccnc2[nH]1`, the growth was 103%.

Take `NC(=O)CN1CCN(c2ccccc2Cl)CC1`: the growth was 92.4%.

For the compound `CCCC/C=N/NC(=S)NCc1ccccc1`, the growth is 105%.
